Out of some 350,000 compounds screened, about 5,500 (1.6%) were called active. This is one part of a sample in which actives are shown more often than they occur.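 The calls were made as follows: active = significant combined selectivity score with lowered wild-type GFP, culture density cut under 30%, mutant RFP and density less affected; inactive = any of these conditions unmet.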

This test can be described thus: GFP drop in mixed WT/humanized-ribosome E. coli culture – GFP/RFP fluorescence, OD600, single point, bacterial rRNA inhibitor project, primary screen (AID 720706). Particulars: E. coli WT GFP vs humanized-ribosome RFP mutants, 24 h; GFP signal change (wild-type ribosome): stronger effect = lower value, DMSO median 0, no signal -100; OD600 change: measured here: OD600 growth, DMSO median 0, no signal -100; RFP signal change: measured here: RFP humanized mutant strains, DMSO median 0, no signal -100, concentration not given here.
As for `COCCNc1nc(-c2ccccc2)nc2c1oc1ccccc12`, the GFP signal change (wild-type ribosome) is -38% (inactive), the OD600 change came to -50.5% and the RFP signal change was -2.59%.

As for `O=C(N/N=C/c1cccc(O)c1)c1cc2c(ccc3ccccc32)o1`, the GFP signal change (wild-type ribosome) is -16.9% (inactive), the OD600 change worked out at -25.4% and the RFP signal change was 6.33%.

On to `O=[N+]([O-])c1cc([N+](=O)[O-])c2cccnc2c1O`, for which the GFP signal change (wild-type ribosome) is -15.7% (inactive), the OD600 change is 19.1% and the RFP signal change came to 3.26%.

On to `COc1ccc(-c2n[nH]c3c2CN(C(=O)c2ccc(F)cc2)CC3)cc1`, for which the GFP signal change (wild-type ribosome) was -24% (active), the OD600 change was found to be -10.1% and the RFP signal change was -0.0738%.

Consider `S=C(NCCc1ccccc1)NCC1CCCO1` (stereo unspecified), for which the GFP signal change (wild-type ribosome) was 8.89% (inactive), the OD600 change is 4.83% and the RFP signal change came out at -3.48%.

As for `CO[C@@H]1CN(C)C(=O)c2ccc(NC(=O)Nc3cc(F)ccc3F)cc2OC[C@@H](C)N(C)C[C@@H]1C`, the GFP signal change (wild-type ribosome) was -5.36% (inactive), the OD600 change was found to be -19.5% and the RFP signal change is 0.48%.

Turning to `COc1ccc(/C=C2\SC(=S)N(CCC(=O)N3CCOCC3)C2=O)cc1OC`, the GFP signal change (wild-type ribosome) was 10.4% (inactive), the OD600 change is 16.7% and the RFP signal change turned out to be 0.46%.

In the case of `COc1ccc(N2CCN(C(=O)CCSCc3ccccc3F)CC2)cc1`, the GFP signal change (wild-type ribosome) was -33% (active), the OD600 change was -17.7% and the RFP signal change is -1.41%.

For the compound `COc1ccc2c3c(n(C)c2c1)[C@@H](CO)N(C(=O)Nc1ccccc1F)CC31CCN(C(=O)c2ccccc2F)CC1`, the GFP signal change (wild-type ribosome) was -2.62% (inactive), the OD600 change was -3.48% and the RFP signal change was -0.298%.

Consider `CN[C@H]1C[C@H]2c3[nH]c4c(-c5ccccc5)cccc4c3CCN2C(=O)[C@H]1[C@H](C)O`, for which the GFP signal change (wild-type ribosome) is -35.6% (inactive), the OD600 change was -70.1% and the RFP signal change was -2.51%.

Turning to `CNC[C@H]1Oc2ccccc2CC(=O)N(C)C[C@H]1C`, the GFP signal change (wild-type ribosome) is 1.46% (inactive), the OD600 change is 4.75% and the RFP signal change was -1.05%.

As to `O=C(N[C@@H](Cc1ccccc1)C(=O)OCc1ccccc1)c1nc[nH]c1C(=O)NC1CCNCC1`, the GFP signal change (wild-type ribosome) is -20.9% (active), the OD600 change is -8.38% and the RFP signal change is -3.23%.

For the compound `NNC(=O)c1cnn(-c2ccccc2)c1C(F)(F)F`, the GFP signal change (wild-type ribosome) was 5.13% (inactive), the OD600 change was 9.29% and the RFP signal change was -0.665%.

Turning to `CCn1ccnc1CN(C)C(=O)c1cc(COc2ccc(Cl)cc2OC)on1`, the GFP signal change (wild-type ribosome) is 2.1% (inactive), the OD600 change was found to be 0.213% and the RFP signal change was -1.68%.

`C[C@@H]1CCCCO[C@@H](CN(C)Cc2ccc(C(=O)Nc3ccccc3N)cc2)[C@H](C)CN([C@H](C)CO)C(=O)c2cc(N(C)C)ccc2O1`: the GFP signal change (wild-type ribosome) is 0.759% (inactive), the OD600 change is 1.41% and the RFP signal change came to -1.39%.

In the case of `CCCNC(=O)N1[C@H](CO)[C@@H](c2ccc(-c3ccc(C(=O)N(C)C)cc3)cc2)[C@@H]1C#N`, the GFP signal change (wild-type ribosome) is 6.87% (inactive), the OD600 change was 16.3% and the RFP signal change was -2.83%.

As to `O=C(N[C@@H]1C=C[C@H](CC(=O)N2CCOCC2)O[C@H]1CO)c1ccccn1`, the GFP signal change (wild-type ribosome) was 4.32% (inactive), the OD600 change is 4.06% and the RFP signal change was 0.272%.

`CCN1C(=O)/C(=C2\SC(N3CCCCC3)=NC2=O)c2ccccc21`: the GFP signal change (wild-type ribosome) is -24% (active), the OD600 change is 0.66% and the RFP signal change was -4.52%.

For the compound `CC(C)NC(=O)Nc1ccc2c(c1)C(=O)N([C@@H](C)CO)C[C@H](C)[C@@H](CN(C)Cc1ccc(C(=O)O)cc1)OCCCC[C@H](C)O2`, the GFP signal change (wild-type ribosome) is -0.801% (inactive), the OD600 change was 3.15% and the RFP signal change amounted to -0.195%.

For the compound `C[C@H]1CN(C)C(=O)c2cccc(N(C)C)c2O[C@@H]1CN(C)C`, the GFP signal change (wild-type ribosome) is -0.435% (inactive), the OD600 change was 5.4% and the RFP signal change was determined as -1.5%.

Regarding `C[C@@H](Nc1nc(-c2ccccc2)nc2c1oc1ccccc12)C(=O)O`, the GFP signal change (wild-type ribosome) is -25.4% (active), the OD600 change was -3.54% and the RFP signal change was 7.03%.

On to `C[C@@H]1CN([C@@H](C)CO)C(=O)c2cc(NS(=O)(=O)c3ccccc3)ccc2O[C@@H]1CN(C)Cc1ccc(C(=O)Nc2ccccc2N)cc1`, for which the GFP signal change (wild-type ribosome) is -20.2% (active), the OD600 change was -5.29% and the RFP signal change is 5.46%.

With `O=C(C[C@H]1C[C@H]2c3cc(NC(=O)Nc4ccc(C(F)(F)F)cc4)ccc3O[C@H]2[C@@H](CO)O1)NCc1cccnc1`, the GFP signal change (wild-type ribosome) was 3.1% (inactive), the OD600 change is 2.56% and the RFP signal change came out at -0.972%.

Turning to `C[C@@H]1CN([C@H](C)CO)C(=O)c2cc(NC(=O)NC3CCCCC3)ccc2O[C@H]1CN(C)C(=O)Nc1ccccc1`, the GFP signal change (wild-type ribosome) is 5.36% (inactive), the OD600 change is 10.1% and the RFP signal change is 2.7%.

Consider `COc1ccccc1NC(=O)N[C@H]1CC[C@@H](CCn2cc(C3(O)CCCC3)nn2)O[C@@H]1CO`, for which the GFP signal change (wild-type ribosome) was -0.097% (inactive), the OD600 change is 0.829% and the RFP signal change is -2.3%.

For `O=C(Nc1nnc(Cc2ccc(Cl)cc2)s1)c1ccncc1`, the GFP signal change (wild-type ribosome) is -25.9% (active), the OD600 change is 0.397% and the RFP signal change is 10.4%.

Regarding `CC[C@@H]1CC=CC[C@H](C)Oc2ccccc2C(=O)N(C)[C@H](Cc2ccccc2)C(=O)N1` (mixture of isomers), the GFP signal change (wild-type ribosome) is -6.42% (inactive), the OD600 change was -18.3% and the RFP signal change was found to be -6.01%.

Turning to `O=C1[C@H](Cc2ccc(C(F)(F)F)cc2)CCn2nncc2COC[C@@H]2CCCCN12`, the GFP signal change (wild-type ribosome) is -1.75% (inactive), the OD600 change was determined as -2.21% and the RFP signal change is -0.899%.

On to `Cc1ccc(S(=O)(=O)Nc2ccc3c(c2)C(=O)N([C@@H](C)CO)C[C@@H](C)[C@@H](CN(C)Cc2ccc(C(=O)Nc4ccccc4N)cc2)O3)cc1`, for which the GFP signal change (wild-type ribosome) is -3.29% (inactive), the OD600 change amounted to -1.98% and the RFP signal change is 14%.

In the case of `COc1ccc(CN(C)C[C@@H]2Oc3ccc(NC(=O)NC(C)C)cc3C(=O)N([C@@H](C)CO)C[C@H]2C)cc1`, the GFP signal change (wild-type ribosome) was 1.14% (inactive), the OD600 change stood at 10.5% and the RFP signal change was -0.455%.

As for `Cc1noc(C)c1S(=O)(=O)Nc1ccc2c(c1)CC(=O)N([C@H](C)CO)C[C@@H](C)[C@@H](CN(C)Cc1ccncc1)O2`, the GFP signal change (wild-type ribosome) was -1.08% (inactive), the OD600 change was determined as 6.97% and the RFP signal change stood at 0.021%.

With `C[C@@H]1CCCCO[C@@H](CN(C)C(=O)Cc2ccccc2)[C@H](C)CN([C@H](C)CO)C(=O)c2cc(NC(=O)Cc3ccccc3)ccc2O1`, the GFP signal change (wild-type ribosome) was -4.58% (inactive), the OD600 change is -13.8% and the RFP signal change was -0.346%.

For the origin of these results see PubChem BioAssay AID720706 (Broad Institute, 2013).
